Assay results published in the supplement of paper PMC7411054.
Counter-ions that a name gives are not always drawn.

Tests used:
Experiment in all cases: lowest phenotypically active concentration; higher = less potent
Settings in all cases: treatment time: 24 h
A549-CANX-COX4 = test system: A549-CANX-COX4
Summary of the method: (§1)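 The reporter lines, fifteen in total and built by gene editing in A549, HepG2 and WPMY1 cells, used BFP for segmentation alongside GFP and RFP/FusionRed markers. Each was treated at 0.3, 1, 3 or 9 µM for 24 h in four wells and then imaged live, with live-cell features normalised to solvent control wells. Deviation meant ≥3 of 4 wells beyond the 95th percentile of control Euclidean distances; reproducibility meant a median replicate Pearson correlation above the 95th percentile of non-replicates. Only conditions meeting both were scored as phenotypically active.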

A549-TP53BP1-CLTA = test system: A549-TP53BP1-CLTA
Summary of the method: as §1

HepG2-CANX-COX4 = test system: HepG2-CANX-COX4
Summary of the method: as §1

HepG2-GM130-SQSTM1 = test system: HepG2-GM130-SQSTM1
Summary of the method: as §1

HepG2-TP53BP1-CLTA = test system: HepG2-TP53BP1-CLTA
Summary of the method: as §1

HepG2-TUBA1B-RELA = test system: HepG2-TUBA1B-RELA
Summary of the method: as §1

WPMY1-GM130-SQSTM1 = test system: WPMY1-GM130-SQSTM1
Summary of the method: as §1

WPMY1-TP53BP1-CLTA = test system: WPMY1-TP53BP1-CLTA
Summary of the method: as §1

WPMY1-TUBA1B-RELA = test system: WPMY1-TUBA1B-RELA
Summary of the method: as §1

HepG2-ACTB-RAB5A = test system: HepG2-ACTB-RAB5A
Summary of the method: as §1

Measured: lowest phenotypically active concentration

O=C1N=C(NCc2cccs2)S/C1=C\c1ccc2ncccc2c1
9 µM: HepG2-GM130-SQSTM1
1 µM: WPMY1-GM130-SQSTM1
not listed: HepG2-ACTB-RAB5A
3 µM: all other assays above

O=C(NCCCNc1nc(Nc2cccc(NC(=O)N3CCCC3)c2)ncc1I)c1cccs1
≤ 0.3 µM: HepG2-TUBA1B-RELA
1 µM: HepG2-CANX-COX4 | HepG2-TP53BP1-CLTA
3 µM: all other assays above

Oc1cccc(-c2nc(N3CCOCC3)c3oc4ncccc4c3n2)c1 [PI 103 hydrochloride]
≤ 0.3 µM: all assays above

COc1cc(O)cc(O)c1C(=O)/C=C/c1ccccc1 [Cardamonin]
3 µM: HepG2-GM130-SQSTM1
not listed: HepG2-TP53BP1-CLTA
9 µM: all other assays above

CN1CC[C@H](c2c(O)cc(O)c3c(=O)cc(-c4ccccc4Cl)oc23)[C@H](O)C1 [Flavopiridol hydrochloride]
≤ 0.3 µM: all assays above

COc1cc2c(N3CCN(C(=O)Nc4ccc(OC(C)C)cc4)CC3)ncnc2cc1OCCCN1CCCCC1 [tandutinib]
3 µM: HepG2-TUBA1B-RELA
not listed: WPMY1-TP53BP1-CLTA
9 µM: all other assays above

CCc1cncnc1N1CCN(Cc2nc3cc(C(F)(F)F)ccc3[nH]2)CC1
3 µM: HepG2-TUBA1B-RELA
not listed: A549-TP53BP1-CLTA | WPMY1-GM130-SQSTM1 | WPMY1-TP53BP1-CLTA
9 µM: all other assays above

Cc1nnc(-c2ccc3occ(-c4ccc(S(C)=O)cc4)c3c2)o1 (configuration not stated)
3 µM: HepG2-TUBA1B-RELA
not listed: HepG2-TP53BP1-CLTA | WPMY1-TUBA1B-RELA
9 µM: all other assays above

CC(C)(C)c1cc(C(=O)/C=C/c2ccc(C(=O)O)cc2)cc(C(C)(C)C)c1
3 µM: WPMY1-TUBA1B-RELA
≤ 0.3 µM: HepG2-ACTB-RAB5A | HepG2-CANX-COX4 | WPMY1-GM130-SQSTM1 | WPMY1-TP53BP1-CLTA
9 µM: A549-CANX-COX4 | HepG2-GM130-SQSTM1 | HepG2-TP53BP1-CLTA

CCCOc1ccc(CCc2nc3cc(-c4c(C)noc4C)ccc3n2CCN2CCOCC2)cc1
9 µM: A549-CANX-COX4 | HepG2-ACTB-RAB5A | HepG2-CANX-COX4 | HepG2-TP53BP1-CLTA

O=S(=O)(c1cccc2c(O)nccc12)N1CCCNCC1 [HA 1100 hydrochloride]
1 µM: HepG2-TP53BP1-CLTA
3 µM: WPMY1-TUBA1B-RELA
≤ 0.3 µM: HepG2-CANX-COX4
not listed: HepG2-TUBA1B-RELA
9 µM: all other assays above

C=C1C(=O)O[C@@H]2[C@H]3O[C@]3(C)CCC=C(C)CC[C@@H]12 [Parthenolide]
3 µM: HepG2-GM130-SQSTM1
9 µM: A549-CANX-COX4 | HepG2-ACTB-RAB5A | HepG2-CANX-COX4 | WPMY1-GM130-SQSTM1 | WPMY1-TUBA1B-RELA

CN(C)c1ccc(/C=C2\C(=O)Nc3ccccc32)cc1
3 µM: A549-TP53BP1-CLTA | WPMY1-GM130-SQSTM1
9 µM: A549-CANX-COX4 | HepG2-GM130-SQSTM1 | HepG2-TP53BP1-CLTA | HepG2-TUBA1B-RELA | WPMY1-TP53BP1-CLTA

Cc1cccc(C)c1OCC(=O)N[C@@H](Cc1ccccc1)[C@@H](O)C[C@H](Cc1ccccc1)NC(=O)[C@H](C(C)C)N1CCCNC1=O [lopinavir]
9 µM: A549-CANX-COX4 | HepG2-ACTB-RAB5A | HepG2-TUBA1B-RELA

CC1(C)O[C@@H]2C[C@H]3[C@@H]4C[C@H](F)C5=CC(=O)C=C[C@]5(C)[C@@]4(F)[C@@H](O)C[C@]3(C)[C@]2(C(=O)CO)O1 [fluocinolone acetonide]
≤ 0.3 µM: A549-CANX-COX4 | A549-TP53BP1-CLTA

COc1cc2c(cc1NS(=O)(=O)c1ccc(Br)cc1C)n(C)c(=O)n2C
9 µM: A549-CANX-COX4 | A549-TP53BP1-CLTA | HepG2-ACTB-RAB5A | HepG2-GM130-SQSTM1
3 µM: HepG2-CANX-COX4 | HepG2-TUBA1B-RELA

O=C(Nc1ccccc1)c1cc([N+](=O)[O-])ccc1Cl
9 µM: A549-CANX-COX4 | HepG2-ACTB-RAB5A

Nc1ncnc2[nH]nc(Nc3ccc(F)cc3)c12
3 µM: WPMY1-GM130-SQSTM1
not listed: A549-TP53BP1-CLTA | HepG2-CANX-COX4
9 µM: all other assays above

Nc1nccc(-c2ccc3noc(-c4ccc(Cl)cc4)c3c2)n1 [PIM-1 Inhibitor 2]
9 µM: A549-CANX-COX4 | A549-TP53BP1-CLTA | HepG2-TP53BP1-CLTA | WPMY1-GM130-SQSTM1 | WPMY1-TP53BP1-CLTA | WPMY1-TUBA1B-RELA

C[C@@H]1C[C@H]2[C@@H]3CCC4=CC(=O)C=C[C@]4(C)[C@@]3(Cl)[C@@H](O)C[C@]2(C)[C@@]1(OC(=O)c1ccco1)C(=O)CCl [mometasone furoate]
≤ 0.3 µM: A549-CANX-COX4 | A549-TP53BP1-CLTA
3 µM: WPMY1-GM130-SQSTM1

CC/C(=C(/c1ccccc1)c1ccc(OCCN(C)C)cc1)c1ccccc1 [tamoxifen]
3 µM: HepG2-TUBA1B-RELA
not listed: A549-TP53BP1-CLTA | HepG2-CANX-COX4
9 µM: all other assays above

CC(C)C(=O)SCCCCCCC(=O)Nc1nc(-c2ccccc2)cs1
9 µM: WPMY1-TP53BP1-CLTA
3 µM: HepG2-CANX-COX4
1 µM: A549-CANX-COX4 | WPMY1-GM130-SQSTM1 | WPMY1-TUBA1B-RELA

CCCCc1oc2ccc(NS(C)(=O)=O)cc2c1C(=O)c1ccc(OCCCN(CCCC)CCCC)cc1 [dronedarone]
3 µM: HepG2-TUBA1B-RELA
not listed: A549-TP53BP1-CLTA | HepG2-CANX-COX4 | WPMY1-GM130-SQSTM1
9 µM: all other assays above

OCc1cc(C(O)CNCCCCCCOCCCCc2ccccc2)ccc1O (configuration not stated) [salmeterol]
1 µM: WPMY1-GM130-SQSTM1
not listed: A549-TP53BP1-CLTA | HepG2-CANX-COX4
9 µM: all other assays above

CN(C)CC(=O)Nc1ccc2[nH]c(=O)c3ccccc3c2c1 [PJ 34 hydrochloride]
not listed: A549-TP53BP1-CLTA | WPMY1-TP53BP1-CLTA
9 µM: all other assays above
